Screens: PubChem BioAssay, several laboratories
CYP2C9 inhib – blocks human cytochrome P450 2C9 | actives 20% (n = 96,000) | P11712 | inhibition, % at 5 µM | CYP2C9 Supersomes, luciferin-H conversion, luminescence;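 active = blocking of liver enzyme CYP2C9 beyond about 50% at 5 µM, limit read from the data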
Target sequence (P11712 whole entry, looked up): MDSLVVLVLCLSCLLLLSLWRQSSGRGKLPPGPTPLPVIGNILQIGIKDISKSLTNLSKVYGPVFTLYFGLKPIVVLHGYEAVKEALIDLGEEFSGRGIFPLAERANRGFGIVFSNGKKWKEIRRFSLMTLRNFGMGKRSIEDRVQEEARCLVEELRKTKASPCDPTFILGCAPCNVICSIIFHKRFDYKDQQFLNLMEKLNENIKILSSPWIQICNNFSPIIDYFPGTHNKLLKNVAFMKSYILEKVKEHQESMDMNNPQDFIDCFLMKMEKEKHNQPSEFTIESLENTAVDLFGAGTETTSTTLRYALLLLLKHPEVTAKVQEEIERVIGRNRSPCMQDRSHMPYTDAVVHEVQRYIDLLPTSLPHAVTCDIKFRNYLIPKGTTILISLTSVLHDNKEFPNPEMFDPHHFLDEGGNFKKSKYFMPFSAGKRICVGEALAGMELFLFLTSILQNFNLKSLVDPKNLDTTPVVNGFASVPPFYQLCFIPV
CYP2C19 inh – blocks human cytochrome P450 2C19; actives 21% (n = 96,000); P33261; CYP2C19 Supersomes, luciferin-H EGE luminescence, 30 min; inhibition, % at 5 µM;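 active = CYP2C19 inhibition above a set limit at 5 µM in the primary screen, cut at about 50% in these data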;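 note: plate controls were negative control wells for no effect and 2.5 mM tranylcypromine positive control for full effect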
sEH inh – blocks human soluble epoxide hydrolase activity; recombinant human sEH enzymatic activity assay; inhibition, % at 2 µM; actives 0.34% (n = 91,000); AID 707; in the data active = inhibition above about 80%
CYP2C9 act – CYP2C9 (human) activation | P11712 | recombinant CYP2C9, luciferin-H conversion, luminescence; stronger effect = higher value; factor 1 = untreated enzyme, 0 = blocked | activation factor at 5 µM | actives 1.4% (n = 96,000) | AID 1024;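 active = activation factor of 2 or more for CYP2C9 at a 5 µM dose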;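 note: 0 = sulfaphenazole-blocked wells and 1 = vehicle-only wells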
CYP2C19 activ – cytochrome P450 2C19 (human) activation; P33261; activation factor at 5 µM; 96,000 tested, under 10 active; recombinant CYP2C19, luciferin-H EGE luminescence; stronger effect = higher value; 0 = fully inhibited enzyme, 1 = untreated enzyme;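 active = activation factor of at least 2 at 5 µM in the primary screen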;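 note: 0 = wells with 2.5 mM tranylcypromine and 1 = vehicle-only wells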
sEH activator – increases human soluble epoxide hydrolase activity; P34913; purified human sEH enzymatic activity, activator screen; actives 0.04% (n = 91,000); activation, % at 2 µM; in the data active = activation above about 37%
An asterisk follows results filed as active. Shown are actives, neighbours in structure and some others; about 27% of the full set was active somewhere.

How did CCOC(=O)N1CCC(N2C(=O)c3cc(C(=O)NC4CCCCC4)ccc3C2O)CC1 (stereo not given) do in these assays?
CYP2C9 inhib: 48; CYP2C19 inh: 24; CYP2C9 act: 0.5; CYP2C19 activ: 0.8

What do the screens show for `O=C(NCc1ccccc1)C(c1ccco1)N(C(=O)c1cnccn1)c1ccc(F)cc1` (stereo not given)?
CYP2C9 inhib: -2; CYP2C19 inh: 39; sEH inh: -4; CYP2C9 act: 1; CYP2C19 activ: 0.6; sEH activator: 8

What do the screens show for `Cc1nc2c(cc(Oc3ccc(S(=O)(=O)N4CCOCC4)cn3)c3ccsc32)s1`?
CYP2C9 inhib: 90*; CYP2C19 inh: 84*; CYP2C9 act: 0.1; CYP2C19 activ: 0.2

What do the screens show for `Cc1cc(NC(=O)COC(=O)[C@H](C)NC(=O)c2ccccc2)no1`?
CYP2C9 inhib: 7; CYP2C19 inh: -2; sEH inh: -1; CYP2C9 act: 0.9; CYP2C19 activ: 1; sEH activator: 5

Results for c1cc2c(cc1Oc1nc(N3CCOCC3)nc(N3CCOCC3)n1)OCO2 ?
CYP2C9 inhib: -11; CYP2C19 inh: -5; sEH inh: 6; CYP2C9 act: 1.1; CYP2C19 activ: 1.1; sEH activator: -3

What do the screens show for `COc1cc(-c2nnc(SCC(=O)/C(C#N)=C(\C)N)o2)cc(OC)c1OC`?
CYP2C9 inhib: 41; CYP2C19 inh: 24; sEH inh: 8; CYP2C9 act: 0.6; CYP2C19 activ: 0.8; sEH activator: -5

What do the screens show for `CC1(C)CC(=O)C2=C(C1)N(c1ccc(F)cc1)C(=O)C2(O)C(F)(F)F` (stereo not given)?
CYP2C9 inhib: 14; CYP2C19 inh: 50*; sEH inh: -1; CYP2C9 act: 0.9; CYP2C19 activ: 0.5; sEH activator: 3

What do the screens show for `N=c1n(CCO)c2ccccc2n1CCOc1ccccc1`?
CYP2C9 inhib: -5; CYP2C19 inh: 4; CYP2C9 act: 1.1; CYP2C19 activ: 1

How did O=c1c2ccccc2nc(-c2cccc(Cl)c2)n1O do in these assays?
CYP2C9 inhib: 45; CYP2C19 inh: -5; sEH inh: 6; CYP2C9 act: 0.6; CYP2C19 activ: 1.1; sEH activator: -7

How did Cc1ccc(-c2nnc(SCc3nc(N)nc(Nc4ccccc4C)n3)n2N)cc1 do in these assays?
CYP2C9 inhib: 37; CYP2C19 inh: 42; sEH inh: -16; CYP2C9 act: 0.6; CYP2C19 activ: 0.6; sEH activator: 14

Results for CCn1nc(C(=O)Nc2nc3ccc(C)cc3s2)c2ccccc2c1=O ?
CYP2C9 inhib: 13; CYP2C19 inh: -8; sEH inh: -20; CYP2C9 act: 0.9; CYP2C19 activ: 1.1; sEH activator: 18

What do the screens show for `O=C1/C(=C\c2cccs2)N=C(c2cccs2)N1Nc1ccccc1`?
CYP2C9 inhib: 58*; CYP2C19 inh: 34; sEH inh: -4; CYP2C9 act: 0.4; CYP2C19 activ: 0.7; sEH activator: 6

What do the screens show for `c1ccc(-c2nc(CSc3nnnn3-c3ccccc3)cs2)cc1`?
CYP2C9 inhib: 50*; CYP2C19 inh: 97*; sEH inh: -13; CYP2C9 act: 0.5; CYP2C19 activ: 0; sEH activator: 13

What do the screens show for `COCCCNC(=O)c1sc2ncnc(N3CCc4ccccc4C3)c2c1C`?
sEH inh: 8; sEH activator: -6

How did O=C(Nc1ncccc1Cl)C(Sc1ccccc1)c1ccccc1 (stereo not given) do in these assays?
CYP2C9 inhib: 55*; CYP2C19 inh: 58*; sEH inh: 1; CYP2C9 act: 0.5; CYP2C19 activ: 0.4; sEH activator: 0

How did CCSc1nc2ccccc2n1CC(=O)N1CCCCC1 do in these assays?
CYP2C9 inhib: -4; CYP2C19 inh: 23; sEH inh: -14; CYP2C9 act: 1; CYP2C19 activ: 0.8; sEH activator: 13

How did COC(=O)c1ccccc1NC(=O)c1ccccc1N(C)S(C)(=O)=O do in these assays?
CYP2C9 inhib: 39; CYP2C19 inh: 50*; sEH inh: 6; CYP2C9 act: 0.6; CYP2C19 activ: 0.5; sEH activator: -6

Results for COc1ccccc1NC(=O)CSc1nnc(CNC(=O)COc2ccc(Cl)cc2)o1 ?
CYP2C9 inhib: -122; CYP2C19 inh: 59*; sEH inh: 4; CYP2C9 act: 2.2*; CYP2C19 activ: 0.4; sEH activator: 0

How did CCOc1cc(-c2cc(-c3ccc(N)cc3)nc(N)c2C#N)ccc1O do in these assays?
CYP2C9 inhib: 89*; CYP2C19 inh: 70*; sEH inh: 4; CYP2C9 act: 0.1; CYP2C19 activ: 0.3; sEH activator: -6

What do the screens show for `COC(=O)c1cc(NC(=O)c2ccc(Cn3cc(Cl)cn3)o2)cc(C(=O)OC)c1`?
CYP2C9 inhib: 89*; CYP2C19 inh: 77*; sEH inh: 10; CYP2C9 act: 0.1; CYP2C19 activ: 0.2; sEH activator: -8

How did C=CCC(Nc1ccco1)c1ccccc1 (stereo not given) do in these assays?
CYP2C9 inhib: -10; CYP2C19 inh: -10; sEH inh: 4; CYP2C9 act: 1.1; CYP2C19 activ: 1.1; sEH activator: -6

Results for CCC(C(=O)NC1CCCC1)N(C(=O)Cn1nnc(-c2ccc(OC)c(OC)c2)n1)C1CCCCC1 (stereo not given) ?
CYP2C9 inhib: 52*; CYP2C19 inh: 72*; sEH inh: 4; CYP2C9 act: 0.5; CYP2C19 activ: 0.3; sEH activator: -3

What do the screens show for `Cc1ccc(NC(=O)CSc2nnc(-c3ccc(S(=O)(=O)N4CCCC4)cc3)o2)cc1C`?
CYP2C9 inhib: 54*; CYP2C19 inh: 25; sEH inh: 28; CYP2C9 act: 0.5; CYP2C19 activ: 0.8; sEH activator: -28

What do the screens show for `c1cc2c3c(cccc3c1)NC1(CCCCC1)N2`?
CYP2C9 inhib: 52*; CYP2C19 inh: 72*; sEH inh: -12; CYP2C9 act: 0.5; CYP2C19 activ: 0.3; sEH activator: 12

What do the screens show for `[N-]=[N+]=CC(=O)c1ccnc(C(=O)C=[N+]=[N-])c1`?
CYP2C9 inhib: 5; CYP2C19 inh: -5; CYP2C9 act: 1; CYP2C19 activ: 1.1

How did CCCOC(=O)C1=C(C)NC2=C(C(=O)CCC2)C1c1cccs1 (stereo not given) do in these assays?
CYP2C9 inhib: 71*; CYP2C19 inh: 78*; sEH inh: 6; CYP2C9 act: 0.3; CYP2C19 activ: 0.2; sEH activator: -6

How did COc1ccccc1S(=O)(=O)Nc1cccc(-c2nnc3n2CCCCC3)c1 do in these assays?
CYP2C9 inhib: 12; CYP2C19 inh: 8; sEH inh: -3; CYP2C9 act: 0.9; CYP2C19 activ: 0.9; sEH activator: 6

What do the screens show for `Cn1cnnc1SCC(=O)c1c[nH]c2ccccc12`?
CYP2C9 inhib: 21; CYP2C19 inh: 47; CYP2C9 act: 0.8; CYP2C19 activ: 0.5

What do the screens show for `c1ccc(Cc2nn3c(-c4ccncc4)nnc3s2)cc1`?
CYP2C9 inhib: 84*; CYP2C19 inh: 99*; sEH inh: 2; CYP2C9 act: 0.2; CYP2C19 activ: 0; sEH activator: 1

How did CCCSc1nc(NCc2ccco2)c2c3c(sc2n1)COC(C)(C)C3 do in these assays?
CYP2C9 inhib: 56*; CYP2C19 inh: 39; sEH inh: 4; CYP2C9 act: 0.4; CYP2C19 activ: 0.6; sEH activator: -2
